Assay outcomes: PubChem BioAssay, several laboratories
This is a sample that favours compounds with a hit; in the whole collection about 11% have one here.
INS promoter inh: inhibitors of insulin promoter-driven GFP, primary screen, imaging, TRM-6 cells (human fetal islet line), eGFP reporter, cell count | reporter expression induced with tamoxifen | inhibition, % at 2 µM | actives 0.9% (n = 130,000);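 active means inhibition above the mean plus 3 SD, with well images judged a real hit on visual review, cut at about 60% in these data, passing the limit was not always enough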
WT yeast gro inh: growth inhibition of WT strain, primary screen, mitochondrial fusion inhibitor project, WT and mutant strains, chemical genetic | actives 2.1% (n = 190,000) | inhibition, % at 10 µM | mitochondrial fusion phenotypic screen; in the data active means inhibition above about 58%; tested in S. cerevisiae
Autophagy HCS: autophagy modulators in MEF cells, primary screen, imaging, high-content, MEF GFP-LC3. MEF GFP-LC3 puncta imaging; test concentration mostly 10 µM. calls only at 10 µM (by protocol). actives 0.98% (n = 190,000). AID 463193, 2010;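 active means percentage of spot-positive cells more than 3 SD above its plate mean, without a fluorescence outlier flag or 80% toxicity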;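 further: spot-positive cell cutoff set from DMSO-treated cells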
Lmaj promast: Leishmania major promastigote growth inhibition, primary screen | Leishmania major promastigotes, resazurin fluorescence viability | inhibition, % at 10 µM | actives 9% (n = 200,000) | AID 1063, 2008; in the data active means inhibition above about 50%;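 further: promastigotes grown with compound for 44 hours at 28 °C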
Insulin prom up: insulin promoter activators in MIN6 cells, imaging, high-content screening, mouse beta cells; MIN6 insulin promoter-GFP reporter; active compounds read high; z-score at 5 µM; actives 0.3% (n = 190,000); AID 1625, 2009;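 active means z-score above 3 at 5 µM with at least 500 cells counted in the well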
An asterisk follows results filed as active; i = inactive; . = not tested or not shown; + = active, no number.

SMILES | INS promoter inh | WT yeast gro inh | Autophagy HCS | Lmaj promast | Insulin prom up
CC(=O)N1N=C(c2cccs2)CC1c1ccc(C)o1 (centres undefined) | 81.8* | 10.7 | i | -1.9 | -0.79
c1ccc2c(c1)NC(c1ccncc1)n1c-2nc2ccccc21 (centres undefined) | 77.8* | 12.1 | i | 11.4 | .
O=C(Nc1ccc(C(=O)O)cc1)/C(=C\c1ccc2c(c1)OCO2)NC(=O)c1ccccc1 | 80.0* | 13.0 | i | 2.7 | 0.08
O=[N+]([O-])c1ccc(/C=N/N/C(=N/c2ccccn2)c2ccccn2)cc1 | 48.6 | -2.5 | i | -0.2 | -1.38
O=C(Nc1ccccc1)OCCN1CCN(Cc2ccccc2)CCC1=O | -18.2 | 13.8 | i | 2.7 | -0.16
COc1ccc(CNC(=O)Cn2ncn3c(cc4ccccc43)c2=O)cc1 | . | . | . | . | -0.02
Cc1ccc(NC(=S)NCc2ccccn2)cc1 | -10.3 | 6.5 | i | 50.1* | -0.26
CCC(c1nnnn1C1CCCCC1)N(Cc1ccco1)Cc1cc2ccc(OC)cc2[nH]c1=O (centres undefined) | -32.3 | 10.3 | i | 74.3* | -2.62
COc1ccc(CCNC(=O)COc2ccc(S(=O)(=O)NC3CCCCC3)cc2Cl)cc1 | . | -16.9 | i | 75.2* | -0.79
CC(SCC(=O)NC(C)C1CC2CCC1C2)C(=O)O (centres undefined) | 33.3 | -9.6 | i | 8.2 | 0.35
CC(Sc1nc(-c2ccccc2)cs1)C(=O)Nc1ccc(Cl)cn1 (centres undefined) | . | 13.9 | i | 22.1 | 0
COc1cccc(-n2nc(C#N)c(Cl)cc2=O)c1 | -84.6 | 77.2* | + | 100.2* | -3.8
CCOc1cccc(OCCOCCNC(C)(C)C)c1 | -24.1 | 8.3 | i | 28.4 | -0.62
Cc1cc(NC(=O)CSc2ncnc3c2cnn3-c2cccc(Cl)c2)no1 | 10.5 | 6.9 | i | -7.2 | -0.12
CCOC(=O)N1CCC(NC(=O)c2cc(C(=O)Nc3ccc(S(=O)(=O)N4CCCCC4)cc3)ccc2CO)CC1 | . | 0.8 | i | 0.0 | 0.39
CC(=O)Nc1ccc(C(=O)OCC(=O)Nc2ccccc2Sc2ccccc2)cc1 | 0.0 | 83.0* | i | 6.0 | 0.58
COc1cccc(NC(=O)Cc2ccccc2)c1 | 72.7* | 4.2 | i | -0.3 | 0.82
O=C(CCC(=O)NNC(=O)Nc1ccc(Cl)cc1)NCc1ccccc1 | -26.9 | -4.3 | i | -7.2 | 0.73
Clc1ccc(OCCn2ccnc2)c(Cl)c1 | -100.0 | 6.3 | i | 24.9 | -0.1
Cc1ccccc1OCCN1CCC(Cc2ccccc2)CC1 | . | 37.3 | i | 82.3* | -0.51
O=C(Nc1ccc(Cl)c(Cl)c1)c1ccc(Cn2cc(Cl)cn2)cc1 | . | 78.3* | i | 23.4 | 0.81
CN(C)C(=O)CCSc1nnc(-c2ccncc2)o1 | 35.7 | -18.5 | i | -5.7 | 0.78
O=C(CN1CCCCC1)Nc1cccc(Oc2ccccc2)c1 | 13.0 | -16.3 | i | 4.7 | 0.64
CC(C)c1ccc(-c2nn(-c3ccccc3)cc2C2C(C#N)=C(N)OC3=C2C(=O)CC(C)(C)C3)cc1 (centres undefined) | -24.3 | 49.5 | i | 77.5* | .
O=C(C[n+]1cccc2ccccc21)c1ccccc1 | -204.0 | -4.2 | i | -4.2 | 0.06
SMILES | INS promoter inh | WT yeast gro inh | Autophagy HCS | Lmaj promast | Insulin prom up
CC(C)(C)NC(=O)C(=O)NCc1ccccn1 | . | 4.6 | i | -0.6 | -0.08
COc1ccc(OC(=O)c2ccc(Cl)cc2)c(C(C)=O)c1 | . | 3.9 | i | -6.1 | 0.04
Cc1ccccc1-c1nnc2s/c(=C\c3ccc(N(C)C)cc3)c(=O)n12 | . | . | . | . | 1.07
CC(C)(C)[C@@H]1C=C(C(=O)N2CCN(Cc3ccc4c(c3)OCO4)CC2)O[C@H](OCc2ccc(CO)cc2)C1 | . | 94.3* | i | 41.9 | -0.55
O=C(c1ccc(Br)o1)N(Cc1ccccc1)c1ccccn1 | -35.7 | 0.0 | i | 1.0 | -0.1
CN(C)/C=C1/C=C(C=O)OC1=O | . | . | . | . | 0.29
Cn1c(CN2CCN(C(=O)c3ccc(F)cc3)CC2)nc2cc([N+](=O)[O-])ccc21 | -2.0 | 3.0 | i | 63.8* | 0.01
CCc1ccc(NC(=O)/C(C#N)=C/c2cc3ccc(C)cc3nc2N2CCOCC2)cc1 | -6.7 | 3.9 | + | 1.9 | 0.55
CCOc1cc(N(CC)CC)ccc1/C=C(/C#N)c1nc2ccccc2[nH]1 | -233.3 | -2.3 | + | 79.9* | .
CN1CCN(S(=O)(=O)c2cccc([N+](=O)[O-])c2)CC1 | 0.0 | . | i | -4.3 | .
COc1ccc(CCNC(=O)c2cc(-c3ccncc3)nc3c(Cl)cccc23)cc1OC | . | 1.3 | i | 50.6* | -0.64
CCN1CCN(c2cc(C)c3cc(NC(=O)c4ccc5c(c4)OCO5)ccc3n2)CC1 | . | 18.1 | . | 100.3* | .
COc1cc(NC(=S)N2CCN(CCO)CC2)c(OC)cc1Cl | . | 3.9 | i | -0.7 | 0.16
CN1CCN(Cc2nc3ccccc3c(=O)n2CC#N)CC1 | -13.3 | -4.5 | i | -1.7 | -0.61
CCc1c(C)nc2ccc(Br)cc2c1SCCC#N | . | 11.7 | i | 8.9 | -0.89
COc1ccc(N2CCN(C(=O)c3ccc(C)cc3)CC2)c([N+](=O)[O-])c1 | -29.6 | 29.8 | i | 54.0* | 0.75
CCOC(=O)c1ccc(NC(=O)COc2ccc(S(=O)(=O)NC(C)CC)cc2)cc1 (centres undefined) | -7.9 | 5.3 | i | -1.9 | 3.08*
CCN(CC)S(=O)(=O)c1ccc(C)c(NC(=O)CSc2ncc(C(F)(F)F)cc2Cl)c1 | -78.6 | -5.3 | i | -10.5 | 0.14
Cc1nn(C(=O)c2cccc([N+](=O)[O-])c2)c(C)c1Sc1ccccc1 | . | 25.2 | i | -0.8 | -0.57
CN(C)c1ccc(-c2nn3c(C4CCCCC4)nnc3s2)cc1 | . | -7.7 | i | 8.6 | -0.11
O=c1[nH]c(=O)n(-c2ccccc2)c2c1C(C(F)(F)F)(C(F)(F)F)N=C(CCC1CCCCC1)N2 | 12.0 | -6.2 | i | 54.8* | 0.26
COc1ccc(/C=N/NC(=O)c2ccc(=O)n(C)c2)cc1OC | -20.0 | 5.2 | i | 2.6 | 1.01
COC(=O)c1c(-c2ccccc2)csc1NC1=NS(=O)(=O)c2ccccc21 | 14.8 | -3.7 | i | 89.3* | 1.47
COc1ccc(-c2cc3nc(-c4ccccc4)cc(N4CCC(O)CC4)n3n2)cc1 | . | 61.6* | i | 37.7 | -1.09
